Source: the supplement of paper PMC8975748
Where a name gives a salt, the structure may show the parent alone. ± gives the standard deviation of the averaged measurements.

Tests used:
[1] = test system: Saccharomyces cerevisiae BY4741 SeMeCo community; assay: mean cell size (pixel area) (pixels); higher = larger cells; details: 10 µM; 24 h; SM minimal medium
Outline: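 A four-plasmid fluorescent Saccharomyces cerevisiae BY4741 community was tested; each plasmid complements one auxotrophy and carries a fluorescent marker. An overnight preculture at OD600 = 1.0 was diluted to OD600 = 0.3, and 70 µl was added to 384-well plates acoustically predosed with drug (final 10 µM) in SM medium for 24 h. Cells were fixed with paraformaldehyde and imaged by automated confocal microscopy, with analysis in Harmony. Mean cell pixel area per well is averaged over 3 replicates. Same SeMeCo high-content imaging drug screen: Selleck FDA-approved drugs at 10 µM, 24 h in SM medium, 384-well plates, 3 replicates.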

[2] = test system: Saccharomyces cerevisiae BY4741 SeMeCo community; assay: z-score of subpopulation abundance vs DMSO median, subpopulation auxotrophic for M; higher = larger share of this subpopulation than in DMSO controls; details: 10 µM; 24 h; SM minimal medium; subpopulation (auxotrophy): M
Outline: (§1)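 A Saccharomyces cerevisiae BY4741 community carried four plasmids, each restoring one auxotrophy and encoding a distinct fluorescent protein. It was pre-grown overnight to OD600 1.0, diluted to 0.3, and 70 µl was added to 384-well plates acoustically predosed with library drugs (10 µM final), then grown 24 h in minimal SM medium. Cells were paraformaldehyde-fixed and imaged by automated confocal microscopy, with single-auxotroph fluorescent strains setting thresholds and autofluorescence correction. Each subpopulation's abundance was scored as a z-score against the vehicle-well median.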

[3] = test system: Saccharomyces cerevisiae BY4741 SeMeCo community; assay: z-score of subpopulation abundance vs DMSO median, subpopulation auxotrophic for L; higher = larger share of this subpopulation than in DMSO controls; details: 10 µM; 24 h; SM minimal medium; subpopulation (auxotrophy): L
Outline: as §1

[4] = test system: Saccharomyces cerevisiae BY4741 SeMeCo community; assay: z-score of subpopulation abundance vs DMSO median, subpopulation auxotrophic for U; higher = larger share of this subpopulation than in DMSO controls; details: 10 µM; 24 h; SM minimal medium; subpopulation (auxotrophy): U
Outline: as §1

[5] = test system: Saccharomyces cerevisiae BY4741 SeMeCo community; assay: z-score of subpopulation abundance vs DMSO median, subpopulation auxotrophic for H; higher = larger share of this subpopulation than in DMSO controls; details: 10 µM; 24 h; SM minimal medium; subpopulation (auxotrophy): H
Outline: as §1

[6] = test system: Saccharomyces cerevisiae BY4741 SeMeCo community; assay: z-score of subpopulation abundance vs DMSO median, subpopulation auxotrophic for LU; higher = larger share of this subpopulation than in DMSO controls; details: 10 µM; 24 h; SM minimal medium; subpopulation (auxotrophy): LU
Outline: as §1

[7] = test system: Saccharomyces cerevisiae BY4741 SeMeCo community; assay: z-score of subpopulation abundance vs DMSO median, subpopulation auxotrophic for LM; higher = larger share of this subpopulation than in DMSO controls; details: 10 µM; 24 h; SM minimal medium; subpopulation (auxotrophy): LM
Outline: as §1

[8] = test system: Saccharomyces cerevisiae BY4741 SeMeCo community; assay: z-score of subpopulation abundance vs DMSO median, subpopulation auxotrophic for HM; higher = larger share of this subpopulation than in DMSO controls; details: 10 µM; 24 h; SM minimal medium; subpopulation (auxotrophy): HM
Outline: as §1

[9] = test system: Saccharomyces cerevisiae BY4741 SeMeCo community; assay: z-score of subpopulation abundance vs DMSO median, subpopulation auxotrophic for HU; higher = larger share of this subpopulation than in DMSO controls; details: 10 µM; 24 h; SM minimal medium; subpopulation (auxotrophy): HU
Outline: as §1

[10] = test system: Saccharomyces cerevisiae BY4741 SeMeCo community; assay: z-score of subpopulation abundance vs DMSO median, subpopulation auxotrophic for UM; higher = larger share of this subpopulation than in DMSO controls; details: 10 µM; 24 h; SM minimal medium; subpopulation (auxotrophy): UM
Outline: as §1

[11] = test system: Saccharomyces cerevisiae BY4741 SeMeCo community; assay: z-score of subpopulation abundance vs DMSO median, subpopulation auxotrophic for HL; higher = larger share of this subpopulation than in DMSO controls; details: 10 µM; 24 h; SM minimal medium; subpopulation (auxotrophy): HL
Outline: as §1

[12] = test system: Saccharomyces cerevisiae BY4741 SeMeCo community; assay: z-score of subpopulation abundance vs DMSO median, subpopulation auxotrophic for HLU; higher = larger share of this subpopulation than in DMSO controls; details: 10 µM; 24 h; SM minimal medium; subpopulation (auxotrophy): HLU
Outline: as §1

[13] = test system: Saccharomyces cerevisiae BY4741 SeMeCo community; assay: z-score of subpopulation abundance vs DMSO median, subpopulation auxotrophic for HLM; higher = larger share of this subpopulation than in DMSO controls; details: 10 µM; 24 h; SM minimal medium; subpopulation (auxotrophy): HLM
Outline: as §1

[14] = test system: Saccharomyces cerevisiae BY4741 SeMeCo community; assay: z-score of subpopulation abundance vs DMSO median, subpopulation auxotrophic for HUM; higher = larger share of this subpopulation than in DMSO controls; details: 10 µM; 24 h; SM minimal medium; subpopulation (auxotrophy): HUM
Outline: as §1

[15] = test system: Saccharomyces cerevisiae BY4741 SeMeCo community; assay: z-score of subpopulation abundance vs DMSO median, subpopulation auxotrophic for LUM; higher = larger share of this subpopulation than in DMSO controls; details: 10 µM; 24 h; SM minimal medium; subpopulation (auxotrophy): LUM
Outline: as §1

[16] = test system: Saccharomyces cerevisiae BY4741 SeMeCo community; assay: z-score of subpopulation abundance vs DMSO median, subpopulation auxotrophic for HLUM; higher = larger share of this subpopulation than in DMSO controls; details: 10 µM; 24 h; SM minimal medium; subpopulation (auxotrophy): HLUM
Outline: as §1

[17] = test system: Saccharomyces cerevisiae BY4741 SeMeCo community; assay: z-score of prototroph abundance vs DMSO median; higher = larger share of this subpopulation than in DMSO controls; details: 10 µM; 24 h; SM minimal medium; subpopulation (auxotrophy): Prototroph
Outline: as §1

Compound	mean cell size [1]	z-score of subpopulation abundance [2]	z-score of subpopulation abundance [3]	z-score of subpopulation abundance [4]	z-score of subpopulation abundance [5]	z-score of subpopulation abundance [6]	z-score of subpopulation abundance [7]	z-score of subpopulation abundance [8]	z-score of subpopulation abundance [9]	z-score of subpopulation abundance [10]	z-score of subpopulation abundance [11]	z-score of subpopulation abundance [12]	z-score of subpopulation abundance [13]	z-score of subpopulation abundance [14]	z-score of subpopulation abundance [15]	z-score of subpopulation abundance [16]	z-score of prototroph abundance [17]
CC(C)[N+]1(C)[C@@H]2CC[C@H]1C[C@@H](OC(=O)C(CO)c1ccccc1)C2 (stereo not given in full) [Ipratropium Bromide]	12.4 ± 0.27	-0.02	0.58	-0.33	-0.17	0.15	0.93	-0.34	-0.22	-0.31	-0.04	-0.02	-0.71	-0.65	-0.28	0.07	
COCCCN1CCC(NC(=O)c2cc(Cl)c(N)c3c2OCC3)CC1 [Prucalopride]	12.6 ± 0.1	0.21	-0.58	0.73	-0.52	0.77	-0.04	0.24	0.16	0.57	-0.99	-0.6	0.6	0.36	-0.29	-0.34	-0.29
Oc1c(I)cc(Cl)c2cccnc12 [Clioquinol]	13.1 ± 0.49	-0.87	-0.06	-1.64	9.23	10.4	5.23	37.7	16	6.49	9.34	41	119	16.6	9.68	22.7	-17.7
C=CC[N+]1([C@H]2C[C@H]3[C@@H]4CC[C@H]5C[C@H](O)[C@@H](N6CCOCC6)C[C@]5(C)[C@H]4CC[C@]3(C)[C@H]2OC(C)=O)CCCC1 [Rocuronium Bromide]	12.44 ± 0.065	-1.19	0.67	-0.5	-0.21	-0.06	-0.17	-0.59	-0.39	-0.71	-0.71	0	-0.65	-1.09	-0.48	-0.49	0.88
CN[C@@H]1[C@H](O[C@H]2[C@H](O[C@H]3[C@H](O)[C@@H](O)[C@H](NC(=N)N)[C@@H](O)[C@@H]3NC(=N)N)O[C@@H](C)[C@]2(O)CO)O[C@@H](CO)[C@H](O)[C@H]1O [Dihydrostreptomycin sulfate]	12.2 ± 0.26	-0.56	0.01	0.78	-0.62	-0.74	-0.32	-0.91	-0.87			-1	0.47	-0.82	-0.71	0.3	0.5
Oc1c(Cl)cc(Cl)c(Cl)c1Cc1c(O)c(Cl)cc(Cl)c1Cl [Hexachlorophene]	12.08 ± 0.11	0.14	-1.4	0.01	7.09	-0.56	1.88	9.29	4.22	5.02	3.85	1.13	8.62	14	2.37	7.77	-5.27
CC(C)(C)C(=O)OCOC(=O)[C@@H]1N2C(=O)[C@@H](/N=C/N3CCCCCC3)[C@H]2SC1(C)C [Pivmecillinam hydrochloride]	12.3 ± 0.13	-0.74	0.41	0.34	0.1	0.57	-0.18	-0.25	-0.03	-0.01	0.29	-0.02	-0.52	-0.16	-0.28	-0.19	
CCOC(=O)C1=C(C)NC(C)=C(C(=O)OC)C1c1cccc(Cl)c1Cl (stereo not given) [Felodipine]	12.57 ± 0.072	3.86	1.68	-6.72	3.29	-6.85	4.88	4.69	-6.8	-7.8	4.71	-3.41	8.73	-5.68	-4.09	-1.13	2.53
CN1C2CCC1CC(OC(=O)C(O)c1ccccc1)C2 (stereo not given) [Homatropine Bromide]	12.31 ± 0.032	-0.4	-0.11	1.49	-0.41	0.66	-0.11	-1.06	0.61	0.94		-0.08	-0.76	0	0.09	0.14	-0.38
CN(C)CCCN1c2ccccc2Sc2ccccc21 [Promazine hydrochloride]	12.5 ± 0.15	0.15	-0.38	0.34	-0.82	0.52	-0.08	-0.18	-0.69		-0.82	0.06	0.41	0.07	0.25	0.6	0.19
CNCc1cc(-c2ccccc2F)n(S(=O)(=O)c2cccnc2)c1 [Vonoprazan Fumarate (TAK-438)]	12.3 ± 0.26	0.45	-1.45	0.84	-0.55	-0.72	-0.98	-0.52	-0.16			-0.64	-0.4	-0.68	-0.32	-0.37	0
CN1C(C(=O)Nc2ccccn2)=C(O)c2sc(Cl)cc2S1(=O)=O [Lornoxicam]	12.1 ± 0.13	-0.04	-0.14	0.67	-0.26	-0.21	-0.22	-0.77	0.59		-0.56	-0.19	0.08	-0.27	0.46	-0.1	-0.29
Cc1ncc([N+](=O)[O-])n1CC(C)O (stereo not given) [Secnidazole]	12.4 ± 0.14	-0.32	-0.91	1.82	-0.22	0.55	-0.67	-0.21	0.82	0.75		0.35	-0.55	0.55	-0.06	-0.46	
